Experimental data from PubChem BioAssay (Tox21).
Records with an inconclusive call do not appear. Unmarked numbers belong to inactive results. Activity calls are given as the source filed them. The call rests on the fitted dose curve; in most records, active means well fitted activation curve with a large enough effect in the signal ratio in the repeat runs (not every such curve was filed as active); inconclusive means weak or mixed curves; inactive means flat fitted curve, though single readings scatter; the % refers to the signal ratio.

Assay: qHTS assay to identify small molecule agonists of the TGF-beta/Smad signaling pathway (AID 1346859)
Conditions: SBE-bla HEK293T, TGF-beta/Smad beta-lactamase reporter, 5 h; series mostly up to 76.8 µM; activation: at the top concentration
Text: U.S. Tox21 Program National Center for Advancing Translational Sciences [NCATS] NIH Chemical Genomics Center [NCGC] U.S. Environmental Protection Agency [EPA] National Institutes of Environmental Health Sciences [NIEHS] National Toxicology Program [NTP] U.S. Food and Drug Administration [FDA] Tox21 Assay Overview: Transforming growth factor beta (TGF-beta) superfamily consists of a large number of structurally related dimeric proteins that act as hormones or local mediators in regulating a wide range of biological functions. This superfamily includes TGF-betas themselves, the bone morphogenetic proteins (BMPs) and the activins. These ligands induce oligomerization of serine/threonine receptor kinases and phosphorylate the cytoplasmic signaling molecules of Smad protein family. CellSensor SBE-bla HEK 293T cell line (Life Technologies, Carlsbad, CA), responsive to TGF-beta was used to screen Tox21 10K compound library for identification of agonists/antagonists of the Smad signaling pathway. This cell line contains a beta-lactamase reporter gene under control of the Smad binding element (SBE) stably integrated into HEK 293T cells.
Tox21 Assay Protocol Summary: SBE-bla HEK 293T cells were dispensed at 4,000/well in 6 uL of assay medium into black wall/clear-bottom 1536-well plates using a Multidrop Combi (ThermoFisher Scientific, Waltham, MA) dispenser. After the assay plates were incubated at 37 C and 5% CO2 for an overnight, 23 nL of compounds dissolved in DMSO, positive controls or DMSO only was transferred to the assay plate by a Pintool station (Kalypsys, San Diego, CA). The assay plates were incubated at 37 C and 5% CO2 for 5 hr. One uL of LiveBLAzer B/G FRET substrate (Life Technologies) was added using a Flying Reagent Dispenser (Aurora Discovery, San Diego, CA) and the plates were incubated at room temperature for 2 hr. Fluorescence intensity (405 nm excitation, 460 nm and 530 nm emissions) was measured using an Envision plate reader (PerkinElmer, Shelton, CT).
On the % scale 0 is the no-effect control and ±100 the full control effect.

| SMILES | activation | outcome |
| --- | --- | --- |
| CC1=CC(=O)c2ccccc2C1=O | -6.92% [at 35.3 µM] | – |
| COC(=O)/C=C/c1ccccc1 | – | inactive |
| O=C(O)Cn1cnnn1 | 2.31% [at 35.3 µM] | – |
| CO[Si](OC)(OC)c1ccccc1 | 2.01% | – |
| C=CC(=O)OCCCCCCCC | 1.89% | – |
| NCCCCCC(=O)O | -7.41% [at 35.3 µM] | – |
| CNCCC(Oc1ccc(C(F)(F)F)cc1)c1ccccc1 (stereo not given) | – | inactive |
| CC[C@@H](N)CO | 3.77% | – |
| COc1ccc(COC(C)=O)cc1 | – | inactive |
| CC(C)(C)c1cc(C(C)(C)C)c(O)c(C(C)(C)C)c1 | – | inactive |
| COc1ccc(Cc2cnc(N)nc2N)cc1OC | 0.41% [at 35.3 µM] | – |
| Cc1cccc(O)c1C | – | inactive |
| Cc1cc(Cc2cc(C)cc(C(C)(C)C)c2O)c(O)c(C(C)(C)C)c1 | 4.19% | – |
| CCCNC(C)C(=O)Nc1ccccc1C (stereo not given) | 2.12% [at 35.3 µM] | – |
| c1ccc2cc3c(ccc4ccccc43)cc2c1 | 4.86% | – |
| CN(C)c1ccc(C(=C2C=CC(=[N+](C)C)C=C2)c2ccccc2)cc1 | – | inactive |
| O=C1NCC2(CCN(CCc3ccccc3)CC2)O1 | 0.335% [at 35.3 µM] | – |
| CCCCC/C=C/CC1CC(=O)OC1=O (stereo not given) | -0.267% | – |
| COc1nc(C)nc(Cl)c1NC1=NCCN1 | 4.05% [at 35.3 µM] | – |
| Nc1ccc(O)cc1 | 3.98% [at 35.3 µM] | – |

| SMILES | activation | outcome |
| --- | --- | --- |
| CCCCN(CCO)CCCC | -0.775% | – |
| c1cnc2cc3c(cc2n1)C1CNCC3C1 | 0.195% [at 35.3 µM] | – |
| [Cl][In]([Cl])[Cl] | – | inactive |
| O=C(O)c1cccc(C(=O)O)c1 | – | inactive |
| CCN(CC)CCOc1ccc(/C(=C(\Cl)c2ccccc2)c2ccccc2)cc1 | – | inactive |
| Cc1cccc([N+](=O)[O-])c1C(=O)O | -1.6% | – |
| c1ccc2n[nH]nc2c1 | – | inactive |
| CNC1(C)C2CCC(C2)C1(C)C (stereo not given) | -2.01% [at 35.3 µM] | – |
| NCCO | – | inactive |
| CC(=O)OCCOCCOCCOC(C)=O | – | inactive |
| CC1COC(=O)O1 (stereo not given) | – | inactive |
| CC(C)(C)NCC(O)COc1ccccc1OCC1CCCO1 (stereo not given) | 0.226% [at 35.3 µM] | – |
| CC[C@]1(O)C[C@@H]2CN(CCc3c([nH]c4ccccc34)[C@@](C(=O)OC)(c3cc4c(cc3OC)N(C)[C@H]3[C@@](O)(C(=O)OC)[C@H](OC(C)=O)[C@]5(CC)C=CCN6CC[C@]43[C@@H]65)C2)C1 | -6.72% [at 35.3 µM] | – |
| c1ccc2c(c1)CCCC2C1=NCCN1 (stereo not given) | 3.13% [at 35.3 µM] | – |
| CN(C)c1ccc2nc3ccc(=[N+](C)C)cc-3sc2c1 | – | inactive |
| CCN(CC)C(=O)Nc1ccc(OCC(O)CNC(C)(C)C)c(C(C)=O)c1 (stereo not given) | -0.005% [at 35.3 µM] | – |
| O=C1Nc2ccccc2C1(c1ccc(O)cc1)c1ccc(O)cc1 | – | inactive |
| CCC(=O)/C=C/C1C(C)=CCCC1(C)C (stereo not given) | – | inactive |
| CC(N)=O | -3.58% [at 200 µM] | – |
| CCN(CC)C(=S)SSC(=S)N(CC)CC | – | inactive |
